# Shiga inhibitor – A qHTS for Small Molecule Inhibitors of Shiga Toxin | inhibition, % at 38.7 µM | Vero cells, Shiga toxin protein synthesis inhibition reporter | 9.2% of 290,000 active; in the data active = inhibition mostly above about 28%, no sharp cut-off; inactive = mostly below about 43%; note: 0% is about no effect
# CHX counter – Cycloheximide Counterscreen for Small Molecule Inhibitors of Shiga Toxin; 12% of 300,000 active; max response, %; cell reporter, cycloheximide protein synthesis inhibition counterscreen; AID 2314, 2010; in the data active = max response mostly above about 13%, no sharp cut-off; inactive = mostly below about 14%; note: read at 38.3 µM for the half of the compounds with a filed dose; 0% is about no effect
# LASV entry inh – qHTS for Inhibitors of binding or entry into cells for Lassa Virus. Lassa virus pseudotype entry inhibition, cell reporter. Potency, µM (highest dose often 37.9 µM), for inactives: at the top dose activity change, negative = inhibition, hits mostly inhibitors. 1.2% of 300,000 active. AID 540256, 2011; calls by dose curve; tested in HEK293 cells; note: potency is the fitted concentration of half-maximal effect; % is set by controls: 0 for no effect and ±100 for the full control effect; nearly all actives have a fitted effect of over 50% in size
# Vaccinia mCherry – qHTS for Stage-Specific Inhibitors of Vaccinia Orthopoxvirus: mCherry Reporter Primary qHTS | AID 720579, 2013 | 0.63% of 310,000 active | Vaccinia virus mCherry reporter infection, fluorescence | Potency, µM (top dose mostly 36.5 µM), without a hit: top-dose activity change, negative = inhibition, usual class: inhibitors; calls by dose curve; tested in A549 cells; note: potency is the fitted concentration of half-maximal effect; % is set by controls: 0 for no effect and ±100 for the full control effect; nearly all actives have a fitted effect of over 35% in size
# Marburg entry inh – qHTS for inhibitors of binding or entry into cells for Marburg Virus. Marburg virus pseudotyped entry inhibition, cell reporter. Potency, µM (doses to about 37.8 µM), for inactives: at the top dose activity change, negative = inhibition, actives largely listed as inhibitors. 1.8% of 300,000 active. AID 540276, 2011; calls by dose curve; tested in HEK293 cells; note: potency is the fitted concentration of half-maximal effect; % is set by controls: 0 for no effect and ±100 for the full control effect
# VACV Venus inh – qHTS for Stage-Specific Inhibitors of Vaccinia Orthopoxvirus: Venus Reporter Primary qHTS | Vaccinia virus Venus reporter expression, fluorescence | Potency, µM (top dose mostly 36.5 µM), for inactives: top-dose activity change, negative = inhibition, most hits filed as inhibitors | 0.46% of 330,000 active | AID 720580, 2013; calls by dose curve; tested in A549 cells; note: potency is the fitted concentration of half-maximal effect; % is set by controls: 0 for no effect and ±100 for the full control effect; nearly all actives have a fitted effect of over 30% in size
# * = called active by the depositor; i = inactive; ? = inconclusive; / = not tested or not shown; + = active, no number; ! = not active in a repeat; [ ] = dose if it differs, or a comment. The sample as a whole holds a higher share of hits than the screen did.
SMILES,Shiga inhibitor,CHX counter,LASV entry inh,Vaccinia mCherry,Marburg entry inh,VACV Venus inh
O=C(N/N=C/c1ccc([N+](=O)[O-])s1)c1ccncc1,5,9,30%[46.1 µM],?,?,11µM*
NC(=S)Nc1cccc2cc3ccccc3cc12,78*,43*,23%,/,12%,/
Oc1ccccc1C1=Nc2ccccc2N=C(c2ccco2)C1,24,13*,?,/,?,/
O=C(C1CCC1)N1CCc2cc(S(=O)(=O)NCc3ccco3)ccc21,49,35*,-3%,-22%,?,?
NS(=O)(=O)c1ccc(CNC(=O)C(c2ccccc2)c2ccccc2)cc1,13,-1,?,-7%,-4%,-16%
CC(=C/c1ccc(C(C)C)cc1)/C=N/NC(=O)Cn1nc(C)cc1C,65,18*,-2%,98%,4%,118%
O=c1oc2ccccc2cc1-c1nc2c(s1)CCc1ccccc1-2,63,21*,0%,32%,5%,8%
COCC(=O)NCCc1nc(-c2ccccc2)cs1,-40,-3,?,/,?,-11%
Cc1nnc(SCC(=O)NC2CCCC2)n1C(C)C,-38,20*,7%[46.1 µM],-11%,10%[46.1 µM],1%
COc1ccc(-c2cc3nc4c(c(=O)n3[nH]2)CCC4)cc1,37,21*,11%,-8%,?,1%
COc1cccc2c(=O)c3ccccc3oc12,67*,55*!,/,11%,/,-10%
COc1ccc(C(=O)N/N=C(\C)CC(=O)Nc2ccccn2)cc1OC,1,-6,-1%,-1%,?,-8%
CCOc1ccccc1NC(=O)Nc1ccc(CC#N)cc1,28,17*,/,/,/,/
Cc1ccc(S(=O)(=O)NCC(=O)N2CCCC2C(=O)O)cc1 (stereo not given),-4,12,/,/,/,/
Cn1c(=O)c2cn3c(c2n(C)c1=O)C(c1ccccc1)CC(c1ccccc1)=N3 (stereo not given),105*,38*,26%,/,?,-27%
O=C(CCC1COc2ccccc2O1)NCC1COc2ccccc2O1 (stereo not given),3,1,11%,/,10%,-17%
Cc1ccc(NC(=O)N2CCCC2)cc1Cl,84*,38*,16%,/,?,/
c1ccc2[nH]c3cc4ncnc4cc3nc2c1,36*,28*,-11%,?,-25%,?
Cn1c(C2CCC2)nc2cc(C(=O)N3CCOc4ccccc4C3)cc(NC(=O)C3CCCO3)c21 (stereo not given),/,/,/,-18%,/,-4%
COC(=O)c1ccc2nc(NC(=O)COC(=O)CSc3nc(C)cc(C)n3)sc2c1,65*,31*,11%,i,0%,-10%
NC(=O)C1=C[C@@H](c2ccc(Br)cc2)C[C@@H](OCCCCO)O1,19,7.8*,/,i,/,-9%
CCOc1ccccc1NC(=O)c1cccc2ccccc12,/,2,-11%,?,-17%,-25%
COC(=O)c1ccc(CSc2nnc(-c3c[nH]c4ccccc34)n2-c2ccccc2)cc1,+,18*,?,-10%,?,-12%
CCOc1cc(CN2CCC(CO)(Cc3cccc(C(F)(F)F)c3)CC2)ccc1OC,-14,-4,-22%[46.1 µM],-4%,4.5µM*,-21%
COc1cccc(/C=N/n2c(-c3ccco3)nc3ccccc3c2=O)c1,145*,54*,-17%,22%,5%,-19%
SMILES,Shiga inhibitor,CHX counter,LASV entry inh,Vaccinia mCherry,Marburg entry inh,VACV Venus inh
O=C(c1cc(-c2ccccc2)on1)N1CCN(Cc2ccc3c(c2)OCO3)CC1,-16,2,13%,i,-2%,-15%
CCOC(=O)c1c(-c2ccccc2)csc1NC(=S)N(CC)CC,-1,-1,-8%,i,?,-9%
CCN1CCN(c2cc(C)c3cc(NC(=O)c4cccc(OC)c4)ccc3n2)CC1,39*,31*,/,/,/,/
CCC1(c2ccc(O)cc2)NC(=O)N(C)C1=O (stereo not given),-13,-1,/,/,/,/
CN(C)CCN(Cc1ccco1)C(=O)c1cc2c(Cl)nc3ccccc3c2s1,-13,1,0%,/,15µM*,/
CC(C)(C)OC(=O)N1Cc2cc3ccccc3nc2C1,/,/,/,0%,/,-16%
Cc1nc(NCC(=O)c2c[nH]c3ccccc23)sc1C,/,/,/,-21%,/,-27%
CC(=O)N(C)C1=C(O)c2ccccc2C(=O)C1=O,18,-5,0%,/,-1%,/
CCOC(=O)C1=C(CN2CCN(c3cccc(Cl)c3)CC2)NC(=O)NC1c1ccc(Cl)cc1 (stereo not given),/,/,6%[46.1 µM],-18%,29%[46.1 µM],-9%
COc1ccc(Cn2ccnc2SCC(=O)Nc2ccc(C)cc2C)cc1,/,/,?,i,/,-11%
Fc1ccccc1CCNCc1cccc(Cl)c1Cl,27,18*,15%,-1%,2%,-24%
CC(=O)C1=C(O)C(=O)N(c2ccc(Br)cn2)C1c1ccccc1F (stereo not given),18,14,20%,/,?,3%
COc1cccc(CNC(=O)CSC2=Nc3ccccc3N=C(c3ccc(F)cc3)C2)c1,/,/,-21%[46.1 µM],-25%,/,-24%
CCCN1CCN(C(=O)Nc2ccc(C(=O)OCC)cc2)CC1,30,12*,-5%,/,3%,/
O=c1c2cc(N3CCOCC3)ccc2[nH]c(=S)n1CCCN1CCCCCC1,-7,-3,-2%,/,18µM*,/
Cc1ccc(S(=O)(=O)NC(CC(N)=O)C(=O)O)cc1 (stereo not given),14,2,?,/,?,-2%
CC1CC1C(=O)Nc1nc(-c2ccccn2)cs1 (stereo not given),20,22*,-21%,/,2%[46.1 µM],-12%
CCOC(=O)c1scc(-c2ccccc2)c1S(=O)(=O)Nc1cc(Cl)c(OC)cc1OC,/,/,-17%[46.1 µM],-14%,/,-2%
CCCn1c(NCc2cc(OC)ccc2OC)nc2ccccc21,53,27*,2%,/,-28%,/
COc1cccc(CNC(=O)C2CCCCN2S(=O)(=O)c2ccc(F)cc2)c1 (stereo not given),/,/,17%[46.1 µM],-14%,/,4%
COc1cccc2cc(C(=O)c3ccccc3)oc12,166*,68*,?,i,-1%[46.1 µM],-9%
O=C(Nc1nc(-c2ccc(Cl)cc2Cl)cs1)C1CCCO1 (stereo not given),8,9,?,-25%,?,-12%
O=C(NN1C(=O)C2C3C=CC(C4CC34)C2C1=O)c1cccc(Cl)c1 (stereo not given),132*,48*,15%,-23%,16%,-15%
COc1cc(/C=C/C(=O)NCc2nc3ccccc3[nH]2)cc(OC)c1OC,-4,9,/,/,/,/

# Assay outcomes: PubChem, National Center for Advancing Translational Sciences (NCATS)
